# Results as given in PubChem BioAssay (NCATS).
# Values without a mark were called inactive. Records with an inconclusive call do not appear. Where a call stands in place of a potency, no number is given. The source made the active and inactive calls. Unless noted, the call rests on the fitted dose curve; in most records, active means well fitted curve in the direction sought with a large enough effect; inconclusive means small, poorly fitted or top-dose-only effect, or another doubt; inactive means no such curve, though single readings can be large; an effect the other way counts as inactive or inconclusive.
# Key:
# [1] = biological target: Cytochrome P450 2C9 (Homo sapiens) (UniProt P11712); assay: qHTS Assay for Inhibitors and Substrates of Cytochrome P450 2C9 (AID 883); further: nearly all actives have a fitted effect of over 60% in size; further: potency means the concentration at half of the fitted maximal effect
# Outline: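 Luminescent read-out of deoxyluciferin hydroxylation, normalized to 57uM sulphaphenazole (AC100). Reaction: 10nM enzyme, 100uM Luciferin-H (equal to KM), 25mM KPO4, 10 min compound preincubation, then 60 min with NADPH regeneration, both at 37C.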
# [2] = biological target: Cytochrome P450 3A4 (Homo sapiens) (UniProt P08684); assay: qHTS Assay for Activators of Cytochrome P450 3A4 (AID 885); further: nearly all actives have a fitted effect of over 65% in size
# Outline: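 Human CYP3A4 dealkylates Luciferin-PPXE to luciferin, which luciferase detection converts to light. Substrate was at its KM (25uM), buffer 200mM KPO4, reaction 60 min at RT.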
# [3] = biological target: Cytochrome P450 2D6 (Homo sapiens) (UniProt P10635); assay: qHTS Assay for Inhibitors and Substrates of Cytochrome P450 2D6 (AID 891); further: nearly all actives have a fitted effect of over 60% in size; further: potency means the concentration at half of the fitted maximal effect;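 on activity change, negative = inhibition: luciferin methyl ether substrate demethylated by CYP2D6 with NADPH regeneration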
# Outline: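 Luminescent read-out of luciferin formed by 5 nM human CYP2D6 demethylating 30 uM Luciferin-ME EGE (Km level) over 60 min at room temperature after NADPH regeneration addition. Data normalized to full inhibition by 1.43 uM quinidine.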
# [4] = biological target: Cytochrome P450 3A4 (Homo sapiens) (UniProt P08684); assay: qHTS Assay for Inhibitors and Substrates of Cytochrome P450 3A4 (AID 884); further: series mostly up to about 57 µM; nearly all actives have a fitted effect of over 50% in size
# Outline: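 Luminescent readout of luciferin produced by CYP3A4 (20 nM) dealkylation of Luciferin-PPXE, 25 uM (its KM). NADPH-driven reaction ran 60 min at RT after 10 min compound preincubation; data scaled to 57 uM ketoconazole as 100% inhibition.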
# [5] = biological target: Guanine nucleotide-binding protein G(i) subunit alpha-1 (Homo sapiens) (UniProt P63096); assay: qHTS Assay for Inhibitors of RGS12 GoLoco Motif Activity (Green Fluorophore) (AID 879);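 further: negative values mean loss of peptide binding seen as reduced polarization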
# Outline: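 A drop in FITC polarization marked displacement of the FITC-tagged RGS12 GoLoco peptide (10 nM) from Gαi1 (50 nM). Compounds were incubated 10 min at room temperature in Tris pH 7.5 buffer containing 150 mM NaCl, 0.1 mM GDP and 0.05% NP40; unlabeled peptide titration served as control.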
# [6] = qHTS Assay for Identification of Small Molecule Antagonists for NFkB Signaling Pathway (AID 895; active means well fitted inhibition curve with a large enough effect in the signal ratio, with a control signal flat, not every such curve was filed as active; the % refers to the signal ratio)
# Outline: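 Beta-lactamase reporter read-out (460 and 530 nm emission ratio, 405 nm excitation, 2 hrs substrate loading RT) after 5 hr stimulation with 10 pM TNF alpha in compound-treated NFkB-bla ME-180 cells in low-serum medium.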
# Chain of Cytochrome P450 2D6 (Homo sapiens) (P10635 whole entry, looked up): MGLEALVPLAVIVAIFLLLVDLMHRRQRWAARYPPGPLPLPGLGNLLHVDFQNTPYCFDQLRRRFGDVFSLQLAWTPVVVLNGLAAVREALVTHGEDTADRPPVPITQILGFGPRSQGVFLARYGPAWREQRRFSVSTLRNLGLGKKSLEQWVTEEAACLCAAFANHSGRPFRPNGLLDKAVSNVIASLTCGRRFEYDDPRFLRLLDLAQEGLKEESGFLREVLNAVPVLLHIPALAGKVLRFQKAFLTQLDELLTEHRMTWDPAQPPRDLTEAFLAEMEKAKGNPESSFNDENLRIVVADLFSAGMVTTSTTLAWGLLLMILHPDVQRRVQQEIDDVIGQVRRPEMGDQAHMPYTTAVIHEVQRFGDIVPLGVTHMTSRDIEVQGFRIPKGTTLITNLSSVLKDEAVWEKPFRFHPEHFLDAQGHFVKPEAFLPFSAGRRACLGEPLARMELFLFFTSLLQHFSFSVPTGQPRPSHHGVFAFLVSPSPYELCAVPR
# Chain of Cytochrome P450 3A4 (Homo sapiens) (P08684 whole entry, looked up): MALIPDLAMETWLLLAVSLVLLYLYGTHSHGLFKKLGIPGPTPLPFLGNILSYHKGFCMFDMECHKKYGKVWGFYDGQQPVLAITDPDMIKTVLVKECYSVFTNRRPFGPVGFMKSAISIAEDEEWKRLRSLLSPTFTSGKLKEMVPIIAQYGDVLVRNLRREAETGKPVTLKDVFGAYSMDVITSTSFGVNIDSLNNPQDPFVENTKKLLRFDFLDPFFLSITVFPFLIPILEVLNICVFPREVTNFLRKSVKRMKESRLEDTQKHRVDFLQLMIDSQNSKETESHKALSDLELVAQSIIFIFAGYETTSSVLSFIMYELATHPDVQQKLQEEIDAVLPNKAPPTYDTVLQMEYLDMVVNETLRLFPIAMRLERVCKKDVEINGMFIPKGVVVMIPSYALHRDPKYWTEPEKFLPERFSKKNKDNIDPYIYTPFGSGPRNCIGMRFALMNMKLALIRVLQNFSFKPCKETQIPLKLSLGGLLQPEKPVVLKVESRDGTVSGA
# Chain of Cytochrome P450 2C9 (Homo sapiens) (P11712 whole entry, looked up): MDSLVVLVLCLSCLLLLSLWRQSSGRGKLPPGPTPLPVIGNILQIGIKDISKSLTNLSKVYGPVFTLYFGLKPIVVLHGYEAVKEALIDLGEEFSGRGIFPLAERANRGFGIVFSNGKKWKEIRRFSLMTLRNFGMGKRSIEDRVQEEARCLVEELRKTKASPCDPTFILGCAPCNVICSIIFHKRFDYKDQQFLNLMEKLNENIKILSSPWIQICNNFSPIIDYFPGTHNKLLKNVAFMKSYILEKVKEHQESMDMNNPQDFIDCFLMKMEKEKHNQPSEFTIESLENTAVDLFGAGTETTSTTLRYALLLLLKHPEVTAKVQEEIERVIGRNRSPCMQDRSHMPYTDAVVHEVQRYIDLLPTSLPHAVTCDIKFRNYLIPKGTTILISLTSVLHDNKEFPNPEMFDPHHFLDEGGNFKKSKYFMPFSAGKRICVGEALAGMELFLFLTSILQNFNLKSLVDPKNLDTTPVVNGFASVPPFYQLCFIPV
# Chain of Guanine nucleotide-binding protein G(i) subunit alpha-1 (Homo sapiens) (P63096 whole entry, looked up): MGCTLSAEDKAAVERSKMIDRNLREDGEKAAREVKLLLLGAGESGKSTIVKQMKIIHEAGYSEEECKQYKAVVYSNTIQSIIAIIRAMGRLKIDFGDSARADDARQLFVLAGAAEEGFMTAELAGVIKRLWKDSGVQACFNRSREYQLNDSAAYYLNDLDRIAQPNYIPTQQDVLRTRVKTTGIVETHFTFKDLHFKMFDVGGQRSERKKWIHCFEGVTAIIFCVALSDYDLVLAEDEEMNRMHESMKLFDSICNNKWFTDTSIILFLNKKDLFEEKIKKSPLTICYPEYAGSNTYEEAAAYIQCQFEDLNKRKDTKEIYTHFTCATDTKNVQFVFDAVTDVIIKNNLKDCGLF
compound,measurement,setting,value
CCOc1ccc(Cc2nccc3cc(OCC)c(OCC)cc23)cc1OCC,Potency,[1],3.98 µM (active)
same,Potency,[2],inactive
COc1c(C)c2c(c(O)c1C/C=C(\C)CCC(=O)O)C(=O)OC2,Potency,[1],inactive
same,Potency,[2],inactive
same,Potency,[3],inactive
CC(C)(CO)[C@@H](O)C(=O)NCCCO,Potency,[4],inactive
CCCn1c(=O)[nH]c(=O)c2[nH]cnc21,outcome,[5],inactive
same,Potency,[1],inactive
same,Potency,[4],inactive
same,Potency,[3],inactive
CC(CCc1ccccc1)NCC(O)c1ccc(O)c(C(N)=O)c1 (configuration not stated),Potency,[4],inactive
CCCCOc1ccc(C(=O)CCN2CCCCC2)cc1,Potency,[1],2.51 µM (active)
same,Potency,[2],inactive
same,Potency,[3],5.01 µM (active)
Cc1ccnc(NS(=O)(=O)c2ccc(N)cc2)n1,Potency,[1],inactive
same,Potency,[4],inactive
C[C@@H]1C(=O)NC2=Nc3cccc(Cl)c3CN21,outcome,[5],inactive
Cc1c(C(N)=O)cc([N+](=O)[O-])cc1[N+](=O)[O-],Potency,[4],inactive
CNCCC=C1c2ccccc2CCc2ccccc21,outcome,[5],inactive
same,"activity change, negative = inhibition",[1],-6.44% [at 11.4 µM]
same,Potency,[2],inactive
same,Potency,[3],3.16 µM (active)
CCN1CCN(c2cc3c(cc2F)c(=O)c(C(=O)O)cn3C2CC2)CC1,Potency,[4],inactive
C1CCc2nnnn2CC1,outcome,[5],inactive
same,Potency,[4],inactive
CC(=O)Nc1c(I)cc(I)c(C(=O)O)c1I,Potency,[4],inactive
Oc1c(I)cc(I)c2cccnc12,Potency,[4],inactive
COc1ccc(CCN2CCC(Nc3nc4ccccc4n3Cc3ccc(F)cc3)CC2)cc1,Potency,[1],inactive
same,Potency,[2],inactive
same,Potency,[3],7.94 µM (active)
OCc1ccccc1O,Potency,[4],inactive
CC(C)NC[C@@H](O)COc1cccc2ccccc12,outcome,[5],inactive
same,Potency,[4],inactive
CCN(CC)C(=O)N1CCN(C)CC1,Potency,[4],inactive
Nc1nc2ncc(CNc3ccc(C(=O)N[C@@H](CCC(=O)O)C(=O)O)cc3)nc2c(=O)[nH]1,Potency,[4],inactive
COc1cc(-c2ccc(=O)[nH]n2)ccc1OC(F)F,outcome,[5],inactive
same,Potency,[4],inactive
same,Potency,[3],inactive
CCCC1O[C@@H]2C[C@H]3[C@@H]4CCC5=CC(=O)C=C[C@]5(C)[C@H]4[C@@H](O)C[C@]3(C)[C@]2(C(=O)CO)O1 (some centres not stated),outcome,[5],inactive
same,Potency,[2],inactive
O=C(O)c1cc2cc(Cc3cccnc3)ccc2o1,outcome,[5],inactive
same,Potency,[4],inactive
same,Potency,[2],inactive
CN1CCN(C(c2ccccc2)c2ccccc2)CC1,Potency,[4],inactive
N[C@@H](Cc1cnc[nH]1)C(=O)O,outcome,[5],inactive
same,Potency,[2],inactive
same,Potency,[6],inactive
